In the supplement of paper PMC13380429:
Values without a mark were called inactive.

System: Vero E6 infected with SARS-CoV-2
Test: inhibition of SARS-CoV-2 cytopathic effect; higher = more antiviral protection, active = above 15
Details: 48 h

## CC(C)(C)c1nc(-c2cccc(NS(=O)(=O)c3c(F)cccc3F)c2F)c(-c2ccnc(N)n2)s1 [dabrafenib]
1 nM
  inhibition of SARS-CoV-2 cytopathic effect: -0.66%
8.33 nM
  inhibition of SARS-CoV-2 cytopathic effect: -0.54%
100 nM
  inhibition of SARS-CoV-2 cytopathic effect: 0.25%
833.33 nM
  inhibition of SARS-CoV-2 cytopathic effect: -1.77%
10000 nM
  inhibition of SARS-CoV-2 cytopathic effect: 13.1%

## COc1ccc(Oc2c(Cl)cnn(C3c4ccccc4-c4ccccc43)c2=O)cc1
1 nM
  inhibition of SARS-CoV-2 cytopathic effect: -3.45%
8.33 nM
  inhibition of SARS-CoV-2 cytopathic effect: -3.66%
100 nM
  inhibition of SARS-CoV-2 cytopathic effect: 0.55%
833.33 nM
  inhibition of SARS-CoV-2 cytopathic effect: -0.63%
10000 nM
  inhibition of SARS-CoV-2 cytopathic effect: -0.88%

## c1ccc(CNCc2ccc(CN3CCCNCCNCCCNCC3)cc2)nc1
1 nM
  inhibition of SARS-CoV-2 cytopathic effect: 0.27%
8.33 nM
  inhibition of SARS-CoV-2 cytopathic effect: 1.15%
100 nM
  inhibition of SARS-CoV-2 cytopathic effect: 3.41%
833.33 nM
  inhibition of SARS-CoV-2 cytopathic effect: 1.72%
10000 nM
  inhibition of SARS-CoV-2 cytopathic effect: 2.99%

## Cc1ccccc1-n1c(CF)nc2ccc(N)cc2c1=O [afloqualone]
1 nM
  inhibition of SARS-CoV-2 cytopathic effect: -0.9%
8.33 nM
  inhibition of SARS-CoV-2 cytopathic effect: 0.95%
100 nM
  inhibition of SARS-CoV-2 cytopathic effect: -0.71%
833.33 nM
  inhibition of SARS-CoV-2 cytopathic effect: -0.49%
10000 nM
  inhibition of SARS-CoV-2 cytopathic effect: 1.46%

## CN(C)[C@@H]1C(O)=C(C(N)=O)C(=O)[C@@]2(O)C(O)=C3C(=O)c4c(O)cccc4[C@@](C)(O)[C@H]3C[C@@H]12 [tetracycline]
1 nM
  inhibition of SARS-CoV-2 cytopathic effect: 1.65%
8.33 nM
  inhibition of SARS-CoV-2 cytopathic effect: 1.27%
100 nM
  inhibition of SARS-CoV-2 cytopathic effect: -0.37%
833.33 nM
  inhibition of SARS-CoV-2 cytopathic effect: -0.82%
10000 nM
  inhibition of SARS-CoV-2 cytopathic effect: 1.35%

## c1cc(-c2sc(-c3ccncc3)c(-c3ccncc3)c2-c2ccncc2)ccn1
1 nM
  inhibition of SARS-CoV-2 cytopathic effect: -1.78%
8.33 nM
  inhibition of SARS-CoV-2 cytopathic effect: -0.14%
100 nM
  inhibition of SARS-CoV-2 cytopathic effect: -3.51%
833.33 nM
  inhibition of SARS-CoV-2 cytopathic effect: -4.39%
10000 nM
  inhibition of SARS-CoV-2 cytopathic effect: -5.36%

## CC=CC1=C(C(=O)O)N2C(=O)[C@@H](NC(=O)[C@H](N)c3ccc(O)cc3)[C@H]2SC1 (mixture of isomers) [cefprozil]
1 nM
  inhibition of SARS-CoV-2 cytopathic effect: -0.42%
8.33 nM
  inhibition of SARS-CoV-2 cytopathic effect: 0.76%
100 nM
  inhibition of SARS-CoV-2 cytopathic effect: 2.16%
833.33 nM
  inhibition of SARS-CoV-2 cytopathic effect: -0.77%
10000 nM
  inhibition of SARS-CoV-2 cytopathic effect: 8.62%

## Cc1ccc2c(c1)[C@H]1CN(C)CC[C@H]1N2 [stobadine]
1 nM
  inhibition of SARS-CoV-2 cytopathic effect: 1.95%
8.33 nM
  inhibition of SARS-CoV-2 cytopathic effect: 2.65%
100 nM
  inhibition of SARS-CoV-2 cytopathic effect: 1.27%
833.33 nM
  inhibition of SARS-CoV-2 cytopathic effect: 1.23%
10000 nM
  inhibition of SARS-CoV-2 cytopathic effect: -0.96%

## CC(C)c1nc(N(C)S(C)(=O)=O)nc(-c2ccc(F)cc2)c1/C=C/[C@@H](O)C[C@@H](O)CC(=O)O [rosuvastatin]
1 nM
  inhibition of SARS-CoV-2 cytopathic effect: -0.46%
8.33 nM
  inhibition of SARS-CoV-2 cytopathic effect: 0.22%
100 nM
  inhibition of SARS-CoV-2 cytopathic effect: -2.09%
833.33 nM
  inhibition of SARS-CoV-2 cytopathic effect: -3.33%
10000 nM
  inhibition of SARS-CoV-2 cytopathic effect: -2.75%

## Cc1ccc2c(c1)C1(CCN(CCc3nc(-c4ccccc4)oc3C)CC1)OC(=O)N2
1 nM
  inhibition of SARS-CoV-2 cytopathic effect: 1.69%
8.33 nM
  inhibition of SARS-CoV-2 cytopathic effect: 4.93%
100 nM
  inhibition of SARS-CoV-2 cytopathic effect: 0.82%
833.33 nM
  inhibition of SARS-CoV-2 cytopathic effect: -0.79%
10000 nM
  inhibition of SARS-CoV-2 cytopathic effect: -7.82%

## CC(Cc1ccccc1)NCCC(c1ccccc1)c1ccccc1 (stereo not given) [prenylamine]
1 nM
  inhibition of SARS-CoV-2 cytopathic effect: 1.32%
8.33 nM
  inhibition of SARS-CoV-2 cytopathic effect: -1.92%
100 nM
  inhibition of SARS-CoV-2 cytopathic effect: -0.65%
833.33 nM
  inhibition of SARS-CoV-2 cytopathic effect: -1.29%
10000 nM
  inhibition of SARS-CoV-2 cytopathic effect: 23.1% (active)

## Nc1ccn([C@H]2CO[C@@H](CO)S2)c(=O)n1 [apricitabine]
1 nM
  inhibition of SARS-CoV-2 cytopathic effect: 0.27%
8.33 nM
  inhibition of SARS-CoV-2 cytopathic effect: 2.59%
100 nM
  inhibition of SARS-CoV-2 cytopathic effect: 0.92%
833.33 nM
  inhibition of SARS-CoV-2 cytopathic effect: 2.02%
10000 nM
  inhibition of SARS-CoV-2 cytopathic effect: -3.28%

## CNC(=O)c1ccc(-c2cnc3ncc(Cc4ccc5ncccc5c4)n3n2)cc1F
1 nM
  inhibition of SARS-CoV-2 cytopathic effect: 0.17%
8.33 nM
  inhibition of SARS-CoV-2 cytopathic effect: -1.02%
100 nM
  inhibition of SARS-CoV-2 cytopathic effect: -1.1%
833.33 nM
  inhibition of SARS-CoV-2 cytopathic effect: 2.22%
10000 nM
  inhibition of SARS-CoV-2 cytopathic effect: 7.85%

## O=C(O)CCn1c2c(c3ccccc31)C[C@H](NS(=O)(=O)c1ccc(F)cc1)CC2 [ramatroban]
1 nM
  inhibition of SARS-CoV-2 cytopathic effect: -0.49%
8.33 nM
  inhibition of SARS-CoV-2 cytopathic effect: 0.09%
100 nM
  inhibition of SARS-CoV-2 cytopathic effect: 0.01%
833.33 nM
  inhibition of SARS-CoV-2 cytopathic effect: 0.06%
10000 nM
  inhibition of SARS-CoV-2 cytopathic effect: 2.02%

## Cc1noc2c1-c1ccccc1C(c1ccc(Cl)cc1)=N[C@H]2CC(N)=O
1 nM
  inhibition of SARS-CoV-2 cytopathic effect: -3.02%
8.33 nM
  inhibition of SARS-CoV-2 cytopathic effect: 0.61%
100 nM
  inhibition of SARS-CoV-2 cytopathic effect: -3.13%
833.33 nM
  inhibition of SARS-CoV-2 cytopathic effect: 0.14%
10000 nM
  inhibition of SARS-CoV-2 cytopathic effect: -11.1%

## c1cc(CN2CCCCC2)cc(OCCCNc2nc3ccccc3s2)c1 [zolantidine]
1 nM
  inhibition of SARS-CoV-2 cytopathic effect: 0.78%
8.33 nM
  inhibition of SARS-CoV-2 cytopathic effect: 3.51%
100 nM
  inhibition of SARS-CoV-2 cytopathic effect: 1.37%
833.33 nM
  inhibition of SARS-CoV-2 cytopathic effect: 4.09%
10000 nM
  inhibition of SARS-CoV-2 cytopathic effect: 4.6%

## CNc1ccc([N+](=O)[O-])cc1-n1cnc(-c2ccc(C(F)(F)F)cc2)c1
1 nM
  inhibition of SARS-CoV-2 cytopathic effect: 1.34%
8.33 nM
  inhibition of SARS-CoV-2 cytopathic effect: 1.42%
100 nM
  inhibition of SARS-CoV-2 cytopathic effect: 0.62%
833.33 nM
  inhibition of SARS-CoV-2 cytopathic effect: 1.02%
10000 nM
  inhibition of SARS-CoV-2 cytopathic effect: -0.19%

## C[C@]12CC[C@@H]3c4ccc(O)cc4CC[C@H]3[C@@H]1CCC2=O [estrone]
1 nM
  inhibition of SARS-CoV-2 cytopathic effect: 1.09%
8.33 nM
  inhibition of SARS-CoV-2 cytopathic effect: 1.93%
100 nM
  inhibition of SARS-CoV-2 cytopathic effect: -0.92%
833.33 nM
  inhibition of SARS-CoV-2 cytopathic effect: 0.5%
10000 nM
  inhibition of SARS-CoV-2 cytopathic effect: 2.53%

## CCCCCCNC(=O)n1cc(F)c(=O)[nH]c1=O [Carmofur]
1 nM
  inhibition of SARS-CoV-2 cytopathic effect: -1.95%
8.33 nM
  inhibition of SARS-CoV-2 cytopathic effect: 0.48%
100 nM
  inhibition of SARS-CoV-2 cytopathic effect: 2.25%
833.33 nM
  inhibition of SARS-CoV-2 cytopathic effect: 1.65%
10000 nM
  inhibition of SARS-CoV-2 cytopathic effect: -0.73%

## COc1ccc(C2CNC(=O)NC2)cc1O[C@H]1C[C@@H]2CC[C@H]1C2 [atizoram]
1 nM
  inhibition of SARS-CoV-2 cytopathic effect: -0.64%
8.33 nM
  inhibition of SARS-CoV-2 cytopathic effect: 1.37%
100 nM
  inhibition of SARS-CoV-2 cytopathic effect: -0.71%
833.33 nM
  inhibition of SARS-CoV-2 cytopathic effect: -0.02%
10000 nM
  inhibition of SARS-CoV-2 cytopathic effect: -1.24%

## CC(C)(C)OC(=O)N[C@H]1CCCCC/C=C\[C@@H]2C[C@@]2(C(=O)NS(=O)(=O)C2CC2)NC(=O)[C@@H]2C[C@@H](OC(=O)N3Cc4cccc(F)c4C3)CN2C1=O [danoprevir]
1 nM
  inhibition of SARS-CoV-2 cytopathic effect: 1.7%
8.33 nM
  inhibition of SARS-CoV-2 cytopathic effect: 1.4%
100 nM
  inhibition of SARS-CoV-2 cytopathic effect: 1.06%
833.33 nM
  inhibition of SARS-CoV-2 cytopathic effect: 0.24%
10000 nM
  inhibition of SARS-CoV-2 cytopathic effect: -1.76%

## CCOc1cc(N2CCC(O)CC2)ccc1Nc1ncc2c(n1)N(C)c1ccccc1C(=O)N2C
1 nM
  inhibition of SARS-CoV-2 cytopathic effect: 1.68%
8.33 nM
  inhibition of SARS-CoV-2 cytopathic effect: 1.49%
100 nM
  inhibition of SARS-CoV-2 cytopathic effect: 1.28%
833.33 nM
  inhibition of SARS-CoV-2 cytopathic effect: -1.36%
10000 nM
  inhibition of SARS-CoV-2 cytopathic effect: -1.31%
